Rows were chosen to be rich in hits. Some 21% of all compounds tested hit in one or more screens of this group.
Pf growth 48h: Primary qHTS for delayed death inhibitors of the malarial parasite plastid, 48 hour incubation; P. falciparum luciferase growth in erythrocytes, 48 h; Potency, µM (doses to about 28.7 µM), for inactives: top-dose activity change, negative = inhibition, usual class: inhibitors; hit rate 5.9% among 310,000; AID 504832, 2011; note: potency is the fitted concentration of half-maximal effect; % is set by controls: 0 for no effect and ±100 for the full control effect
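Growth was read as firefly luciferase luminescence after a 48 h, 37 C, 5% CO2 exposure of compounds to reporter-bearing P. falciparum cultures (0.1% parasitemia, 2% hematocrit final) in Albumax-supplemented RPMI 1640.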
HCV inhibitor: qHTS Assay for Inhibitors of Hepatitis C Virus (HCV). Huh7.5.1 HCVcc-Cre infection, luciferase reporter, 44 h. AID 651820, 2012. Potency, µM (top dose mostly 41.8 µM), for inactives: at the highest dose activity change, negative = inhibition, hits mostly inhibitors. hit rate 3.4% among 340,000; note: potency is the fitted concentration of half-maximal effect; % is set by controls: 0 for no effect and ±100 for the full control effect
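After 44 h co-culture of compound, cells and HCVcc-Cre (~0.5 moi), substrate is added for 15 min at room temperature and luciferase measured over 15 sec. Cells were seeded at 1,000/well and pre-cultured 4 h.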
Pf growth 96h: Primary qHTS for delayed death inhibitors of the malarial parasite plastid, 96 hour incubation; P. falciparum luciferase reporter growth, 96 h; Potency, µM (top dose mostly 28.7 µM), for inactives: top-dose activity change, negative = inhibition, usual class: inhibitors; hit rate 6.9% among 320,000; note: potency is the fitted concentration of half-maximal effect; % is set by controls: 0 for no effect and ±100 for the full control effect
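Erythrocytes infected with luciferase-expressing P. falciparum were dispensed at 2% hematocrit and 0.05% parasitemia (final), then incubated with compounds 96 hours at 37 C in 5% CO2. Luminescence after detection reagent addition reported growth.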
HCMV inh: qHTS Assay for inhibitors of the human cytomegalovirus (HCMV); HFF cells, HCMV-luciferase reporter, 72 h; active compounds read low; activity change, negative = inhibition, % at 57.5 µM; hit rate 4.5% among 410,000; in the data active = activity change below about -60%; inconclusive = no clear call, values can overlap the other calls; inactive = above about -39%; note: % is set by controls: 0 for no effect and ±100 for the full control effect
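Cell-based, HFFs, 1000 cells/well, 16 h 37C; cpds in DMSO + HCMV-luc, MOI 1 PFU/cell; 72 h 37C; OneGlo luminescence after 5 min RT; norm. to buffer vs Salinomycin 10uM.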
Cycloheximide cs: Cycloheximide Counterscreen for Small Molecule Inhibitors of Shiga Toxin; hit rate 12% among 300,000; AID 2314, 2010; cell reporter, cycloheximide protein synthesis inhibition counterscreen; max response, %; in the data active = max response mostly above about 13%, no sharp cut-off; inactive = mostly below about 14%; note: read at 38.3 µM for the half of the compounds with a filed dose; 0% is about no effect
Shiga inhibitor: A qHTS for Small Molecule Inhibitors of Shiga Toxin | Vero cells, Shiga toxin protein synthesis inhibition reporter | inhibition, % at 38.7 µM | hit rate 9.2% among 290,000; in the data active = inhibition mostly above about 28%, no sharp cut-off; inactive = mostly below about 43%; note: 0% is about no effect
An asterisk follows results filed as active; ? = inconclusive; nt = not tested or not shown; + = active, no number; [ ] = another dose, or the depositor's remark. Unless noted, calls come from the whole dose curve; as a rule, active = well fitted inhibition curve with a large enough effect; inconclusive = small, poorly fitted or top-dose-only effect, or another doubt; inactive = no such curve, though single readings can be large or run the other way.

SMILES | Pf growth 48h | HCV inhibitor | Pf growth 96h | HCMV inh | Cycloheximide cs | Shiga inhibitor
COc1ccc(OC)c(N/C(N)=N/c2nc(C)cc(C)n2)c1 | 31% | ? | -22% | 53 | -2 | -6
COc1cc(Nc2nc(SCc3ccccc3F)nc3ccccc23)cc(OC)c1 | nt | nt | nt | -22 | nt | nt
COc1cc(NS(=O)(=O)c2ccc(N/C=C\C(=O)c3ccc(OC)c(OC)c3)cc2)nc(OC)n1 | -15% | 12% | ? | -7 | -1 | 4
COc1ccccc1C(c1nnnn1Cc1ccco1)N1CCN(c2cccc(C)c2C)CC1 (stereo not drawn) | 3.3µM* | 13µM* | ? | -27 | 28* | 43*
O=c1c2[nH]c3ccccc3c2nc2n1CCCS2 | 67% | -10% | ? | 37 | 38* | 74*
COc1ccc(OC)c(/C=N/NC(=O)c2ccc(=O)[nH]n2)c1 | 11% | 9% | ? | -32 | -2 | -4
CCCc1c(OCCCOc2ccc(OCC(=O)O)cc2)ccc(C(C)=O)c1O | 0% | -14% | 20% | -22 | nt | nt
CCC(C)(C)NC(=O)C(c1ccncc1)N(C(=O)c1sc(C)nc1C)c1ccc(C)cc1 (stereo not drawn) | 9.3µM* | 7% | 20% | -36 | 5 | 15
CCc1ccc(C(=O)c2cn(CC(=O)Nc3cccc(C)c3C)c3nc(C)ccc3c2=O)cc1 | nt | nt | nt | 11 | nt | nt
Cc1ccc2c(c1)C(N1CCCC1=O)CC(c1ccco1)N2 (stereo not drawn) | 148% | 1% | ? | 64 | 53* | 92*
CCOC(=O)c1c(N)n(-c2ccc(OCC)cc2)c2nc3ccccc3nc12 | nt | nt | nt | 5 | nt | nt
Cc1ccccc1OCC(O)Cn1c(Br)nc2c1c(=O)n(C)c(=O)n2C (stereo not drawn) | 14% | ? | ? | -4 | -4 | 2
CCc1nc(SCC(=O)Nc2cccc3ccccc23)[nH]c(=O)c1C | 0% | 0% | -14% | -7 | -5 | -8
Cc1ccc(C(=O)n2nc(C)c(S(=O)(=O)N3CCCCCC3)c2C)cc1 | nt | nt | nt | 6 | nt | nt
COc1cc(C(=O)N/N=C/c2ccc(OC(=O)c3ccccc3)c(OC)c2)ccc1O | -5% | 7% | 9.3µM* | 6 | 6 | -4
Cc1cccc(NC(=O)c2ccc3c(Cl)c4c(nc3c2)CCCC4)n1 | -62% | ? | 19% | -27 | 23 | 31
O=C(N/N=C/c1c(F)c(F)c(F)c(F)c1F)c1cccc(S(=O)(=O)N2CCOCC2)c1 | -6% | 5% | 22% | -11 | 11 | -19
O=C(CSc1nnc(-c2ccco2)o1)Nc1ccccc1Cl | 174% | 6% | 146% | -35 | 16* | 13
O=C(NCc1ccco1)C(c1ccccc1)N(Cc1cccnc1)C(=O)Cn1nnc2ccccc21 (stereo not drawn) | -15% | -3% | nt | 20 | -5 | -4
COc1ccc(S(=O)(=O)NCCc2nnc3ccc(SCC(=O)Nc4cc(C)cc(C)c4)nn23)cc1 | nt | nt | nt | 3 | nt | nt
CCC(C)C(=O)Nc1nc(C)c(-c2csc(Nc3ccccc3OC)n2)s1 (stereo not drawn) | 9.3µM* | ? | 12µM* | -20 | -4 | -14
C/C(CC(=O)Nc1ccc(OCc2ccccc2)cc1)=N\NC(=O)C(=O)Nc1cccc(C)c1 | 1% | ? | ? | -36 | 28* | -2
N#Cc1cn(Cc2cccc(Cl)c2)c2ccccc12 | 9.3µM* | ? | 6% | -32 | -3 | 5
COc1ccc2nc(NC(=O)c3ccccc3O)sc2c1 | 0%[0.00184 µM] | 9% | 3% | 0 | 58* | 63*
Cc1cccc(C2CC3(CC(C)(C)NC(=S)N3)Oc3cc(O)ccc32)c1 (stereo not drawn) | ? | 10µM* | -9% | 14 | -2 | -25
SMILES | Pf growth 48h | HCV inhibitor | Pf growth 96h | HCMV inh | Cycloheximide cs | Shiga inhibitor
Cc1ccc(C)c(Cn2c3ccccc3c3cnn(CC(=O)NC4CCC(C)CC4)c(=O)c32)c1 (stereo not drawn) | nt | nt | nt | -12 | nt | nt
C=CCNC(=O)c1sc(-c2ccccc2)nc1C | 45% | -9% | 82% | -29 | 17* | 42*
N#CCC(=O)N/N=C\c1ccc(OC/C=C/c2ccccc2)cc1 | 32% | -5% | 60% | 11 | 27* | 30
CC(C)Sc1nc(N)nc(-c2cccs2)c1C#N | 71% | ? | 52% | 55 | 33* | 105*
Cc1cccc(C)c1NC(=O)c1cccc(COc2cc(Cl)ccc2Cl)c1 | ? | 1% | ? | 55 | 29* | 62*
O=C(N/N=C/c1ccoc1)c1ccccc1 | 0% | 0% | ? | 51 | 37* | 61*
Cc1ccc(-c2noc(-c3ccccc3C(=O)N3CCOCC3)n2)cc1 | nt | -14% | -26% | 52 | 12 | 2
Cc1ccc(NC(=O)C(C)OC(=O)CCC2CCCCC2)cc1 (stereo not drawn) | 45% | 2% | 27% | -12 | nt | nt
Cc1ccccc1-n1c(SCC(=O)N2CCN(c3ccccn3)CC2)nnc1N1CCOCC1 | ? | 11% | -18% | 49 | nt | nt
Oc1c(Br)cc(Br)cc1/C=N/N1CCN(Cc2ccccc2)CC1 | 11% | 7% | 49% | 19 | -3 | -7
COc1ccc(NC(=O)COc2cccc3c2CCN(Cc2cccnc2)C3=O)c(OC)c1 | 5.2µM* | -22% | 1.3µM* | ? | -2 | -29
CC1SC(C)C(=O)N(CC(=O)NCc2ccc(F)cc2)C1=O (stereo not drawn) | -1% | 13% | 35% | 3 | 13* | 4
S=C(NCc1ccc2c(c1)OCO2)NC1CCN(Cc2ccccc2)CC1 | 2% | ? | 10% | -78* | -4 | -10
Cc1ccc(S(=O)(=O)c2cn(CC(=O)Nc3ccc4c(c3)OCO4)c3ccccc3c2=O)cc1 | nt | nt | nt | 8 | nt | nt
Fc1ccc(Cn2nnnc2CN2CCN(C3CCCC3)CC2)cc1 | -2% | 24% | 0% | 18 | -5 | 10
COc1ccc(C(=O)NCCCOC(C)C)cc1OC1CCN(C(C)=O)CC1 | -3% | 24% | -18% | 59 | 36* | 96*
Cc1sc2ncnc(Sc3ccccc3C(=O)Nc3ccccc3Cl)c2c1C | 12µM* | -16% | ? | -37 | 4 | -11
Cc1ccc(NC(=O)CCNS(=O)(=O)c2ccc3c(c2)CCC(=O)N3)cc1 | -7% | -4% | ? | -24 | -5 | -7
COc1ccc(C2C3C=CCC(c4cccc(-c5ccc(N(C)C)cc5)c4)C3C(=O)N2Cc2ccccc2)cc1Cl (stereo not drawn) | nt | nt | nt | nt | 22 | 22
Cc1ccc(NC(=O)C(=O)NCC2CCCO2)cc1C (stereo not drawn) | 107% | -13% | 7% | 0 | 31* | 100*
CC(C)CCn1nnnc1CN1CCN(C(c2ccccc2)c2ccccc2)CC1 | 6.6µM* | ? | -44% | -37 | 2 | -8
Oc1ccccc1C=NNc1nc2ccccc2s1 | nt | ? | nt | 87 | nt | nt
CC(NS(=O)(=O)c1ccc(OCC(=O)Nc2cccc([N+](=O)[O-])c2)cc1)c1ccccc1 (stereo not drawn) | 10µM* | ? | -34% | -5 | -5 | -7
CC(C)(C)C(=O)NN=C1CCC(c2ccccc2)CC1 (stereo not drawn) | 16% | 3% | -13% | 6 | 19* | 24
O=C(Nc1ccccn1)c1ccc2c(=O)n3c(nc2c1)CCCCC3 | 79% | -15% | 188% | 148 | nt | nt
Cc1nc2sc(C)c(C)n2c(=O)c1S(=O)(=O)N1CCN(c2ccccc2F)CC1 | nt | nt | nt | -8 | nt | nt
